Laboratory results: PubChem BioAssay (NCATS)
The source made the active and inactive calls. Calls come from the whole dose curve; as a rule, active = well fitted activation curve with a large enough effect; inconclusive = small, poorly fitted or top-dose-only effect; inactive = flat fitted curve, though single readings scatter.

Assay: Cellular Toxicity (caspase-3) SK-N-SH (AID 661)
Details: SK-N-SH caspase-3 activation, qHTS, DMSO as zero, staurosporine as full; series mostly up to 91.7 µM
From the text: NIH Chemical Genomics Center [NCGC]
NIH Molecular Libraries Screening Centers Network [MLSCN]
National Institutes of Environmental Health Sciences [NIEHS]
National Toxicology Program [NTP]
We have developed a 1536-well cell-based assay for quantitative high throughput screening (qHTS) against a number of cell lines to determine in vitro caspase 3/7 activity of small molecules. This particular assay uses the SK-N-SH cell line which is derived from human neuroblastoma.
NCGC Assay Protocol Summary:
The Caspase-Glo 3/7 assay (Promega) is a homogeneous method to measure caspase-3 and caspase-7 activities in cultured cells. The quantitation of caspase 3/7 activity is based on the cleavage of a peptide-aminoluciferin substrate. After caspase cleaves the substrate the free aminoluciferin is liberated and serves as the substrate of luciferase, which generates the light. The luminescent signal is proportional to amount of caspase 3/7 activity present.
Using the Caspase-Glo 3/7 assay, the amount of caspase 3/7 activity was measured in the SK-N-SH cell line with complete culture medium following compound treatment for 16 hours. The assay was performed in opaque white 1536-well plates. In the screen, tamoxifen and staurosporine were used as positive controls. Library compounds were measured for their ability to cause the activation of caspase 3/7 in the cell line, as reflected by an increase in luminescence signal, in a concentration-dependent manner. Data were normalized to the controls for basal activity (DMSO only) and 100% stimulation (10 uM staurosporine). AC50 values were determined from concentration-response data modeled with the standard Hill equation.
qHTS protocol for caspase 3/7 assay in SK-N-SH cells
[Step] [Parameter] [Value] [Description]
1. Reagent; 5 uL; 1500 SK-N-SH cells/well
2. Time; 5 hr; 37 °C incubation
4. Controls; 23 nL; Tamoxifen 0.23 uM to 100 uM & staurosporine 1.4 pM to 100 uM
5. Time; 16 hr; 37 °C incubation
6. Reagent; 5 uL; Caspase-Glo 3/7 reagent
7. Time; 1 hr; Room Temperature
8. Detection; Luminescence; Viewlux plate reader
Keywords: caspase 3/7, apoptosis, SK-N-SH cell line, luminescence, NTPHTS, NTPHTS_NCGC, NIEHS, EPA, DSSTox, MLSMR, MLSCN, NIH Roadmap, qHTS, NCGC

Structure (SMILES) | outcome
CCOC(C)=O | inactive
O=C(O)CCC(=O)C(=O)O | inactive
IC(I)I | inactive
Cc1ccccc1 | inactive
CC(C)=O | inactive
CCCCCCCC/C=C\CCCCCCCC(=O)O | inactive
Nc1ccn([C@H]2CS[C@@H](CO)O2)c(=O)n1 | inactive
O=S(=O)(O)O | inactive
CCCCC/C=C\C/C=C\CCCCCCCC(=O)O | inactive
CCCCCCCC(=O)O | inactive
CCOc1ccc2c(c1)C(C)=CC(C)(C)N2 | inactive
CC1=C2[C@@H]([C@H](C)CC[C@H]2/C=C(\C)C(=O)O)[C@H](O)C1 | inactive
CC1=C(/C=C/C(C)=C/C=C/C(C)=C/CO)C(C)(C)CCC1 | inactive
CC(O)CO (centres undefined) | inactive
